# Rows were chosen to be rich in hits. Some 19% of all compounds tested hit in one or more screens of this group.
# TDP1 cell CPT – DT40-hTDP1 cell growth loss with CPT. chicken DT40 Tdp1-/-;hTDP1 cells + 20 nM CPT, ATP luminescence, 48 h. Potency, µM (titrated, usually from 46.2 µM), most hits filed as inhibitors. actives 12% (n = 420,000); also: nearly all actives have a fitted effect of over 55% in size
#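 Chicken DT40 Tdp1-/- cells complemented with human TDP1, 400 cells/well, exposed to compounds plus 20 nM camptothecin for at least 48 h at 37 C; viability read as ATP content by CellTiter-Glo luminescence.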
# IL1B secr inh – inhibitors of inflammasome signaling (IL-1 beta secretion); THP-1 LPS/ATP IL-1B secretion, AlphaLISA, 16 h; hits give low values; activity change, % at 57.5 µM; actives 4.7% (n = 360,000); AID 743279; in the data active = activity change below about -50%; inconclusive = mostly about -30% to -49%
#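 Secreted IL-1B measured by AlphaLISA bead assay after 16 h compound exposure of THP-1 cells; compounds (final up to 57.5 uM) added 1 h before LPS (250 ng/mL) and ATP (1.25 mM) stimulation; lower signal means less secretion.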
# TDP1 cell noCPT – qHTS for Inhibitors of human tyrosyl-DNA phosphodiesterase 1 (TDP1): qHTS in cells in absence of CPT | DT40 Tdp1-/- hTDP1 cells, no CPT, ATP luminescence, 48 h | Potency, µM (series often up to 46.2 µM), most hits filed as inhibitors | actives 15% (n = 420,000); also: nearly all actives have a fitted effect of over 55% in size
#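 Readout: luminescence from CellTiter-Glo after 30 min in the dark at RT. Cells: DT40 Tdp1-/- with stable hTDP1, 400/well. Exposure: compounds alone, ≥48 hr, 37 °C.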
# HT1080 IDH1KD tx – HT-1080 IDH1 knockdown cell toxicity (counter line); HT-1080 IDH1 knockdown viability, ATP luminescence, 48 h; Potency, µM (titrated, usually from 46.1 µM), actives largely listed as cytotoxic; actives 2% (n = 360,000)
#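 After a 2 h attachment period, IDH1KD HT-1080 cells took pin-transferred compound for 48 h at 37 °C; ATP-based luminescence after 10 min room-temperature reagent incubation reported viability.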
# HT1080NT lethal – kills 2HG-producing HT-1080-NT fibrosarcoma cells; HT-1080-NT fibrosarcoma viability, CellTiter-Glo ATP luminescence, 48 h; Potency, µM (titrated, usually from 46.1 µM), most hits filed as cytotoxic; actives 1.6% (n = 360,000); AID 686970;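 also: NT is the 2HG producing partner of a matched IDH1 knockdown line; nearly all actives have a fitted effect of over 55% in size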
#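 Compounds were tested in concentration-response format on HT-1080-NT cells for 48 hours at 37 degrees C. Cell viability came from CellTiter-Glo luminescence; curves were classified by r2, response magnitude and activity.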
# Hits are given with their value; . = inactive; ? = inconclusive; / = not tested or not shown. Unless noted, calls follow the shape of the dose curve; as a rule, active = well fitted curve in the direction sought with a large enough effect; inconclusive = small, poorly fitted or top-dose-only effect, or another doubt; inactive = no such curve, though single readings can be large; an effect the other way counts as inactive or inconclusive.
SMILES,TDP1 cell CPT,IL1B secr inh,TDP1 cell noCPT,HT1080 IDH1KD tx,HT1080NT lethal
CCC(CC)c1nnc(NC(=O)CSCC(=O)Nc2cc(C)on2)s1,.,.,.,.,.
CCCCn1nnnc1C(c1ccccc1)N1CCN(c2ccc(F)cc2)CC1 (stereo not given),?,.,?,.,.
CCN(CC)c1ccc2cc(-c3nc(-c4ccc(OC)cc4)cs3)c(=O)oc2c1,?,.,15µM,.,.
CC(C)C[C@H]1CN(CCCC[C@H]2CNC(=O)C(=O)N2CC2CCCCC2)C(=O)C(=O)N1Cc1ccccc1,?,-72,?,.,.
COc1cc(N(C)C)ccc1/C=C1\C=Cc2ccccc21,?,/,15.8µM,/,/
CCOC(=O)[C@]12CCC=C1N(Cc1cccc3ccccc13)C(=O)[C@H](CC(=O)N1CCCC1)C2,18µM,.,23µM,.,.
CN(CC(=O)Nc1cccc(F)c1)C(=O)CN1C(=O)NC2(CCCCC2)C1=O,?,.,20.6µM,.,.
COc1cc2c(cc1OC)C(c1ccc(Br)cc1)NCC2 (stereo not given),?,-52.0,?,.,.
Cc1nnc(NC(=O)C2CCN(S(=O)(=O)c3ccc(F)c(Cl)c3)CC2)o1,.,.,.,.,.
CC(C)N(c1ccccc1)c1ccc(NC(=O)C2CCCO2)cc1 (stereo not given),?,.,16.4µM,.,.
CCn1cc(S(=O)(=O)N2CCc3ccccc3C2)cn1,.,.,.,.,.
Cc1ccc(C(=O)N2N=C(c3ccccc3O)CC2c2ccccc2)cc1 (stereo not given),?,.,21µM,.,.
COc1cc2sc3cc(NCc4ccc(C)o4)ccc3c(=O)c2cc1OC,?,-69,15µM,.,.
Cc1ccc(CNc2c(C)c(C)nc3nncn23)cc1,4.11µM,/,1.16µM,/,/
Cc1cc(C)cc(-n2ncc3c2CCCC3NC(=O)c2csnn2)c1 (stereo not given),.,.,.,.,.
O=C(CSc1nc(N2CCCCC2)nc(N2CCCCC2)n1)N1CCN(c2ccccc2)CC1,23µM,.,16µM,.,.
COC(=O)c1ccc(NC(=O)c2cc[n+]([O-])cc2)cc1,.,.,?,.,.
COc1ccc(OCc2cc(C(=O)NC(C)Cn3cncn3)no2)c(Cl)c1 (stereo not given),.,.,.,.,.
CCCC(=O)Nc1cccc(OCc2cc(=O)n3cccc(C)c3n2)c1,.,/,.,/,/
COc1ccccc1CN1C[C@@H]2C[C@@H](c3[nH]c4c(C)cccc4c3C)N3CCC[C@@]23C1=O,.,.,.,.,.
O=S1(=O)c2ccccc2N(Cc2ccccc2F)c2ccccc21,?,/,.,/,/
CCOc1ccc(C(=O)Nc2ccc3nc(Nc4cccc(C(F)(F)F)c4)cc(C)c3c2)cc1OCC,18µM,/,5.2µM,/,/
O=C(OCc1ccccc1)N1Cc2ccnnc2CC1c1ccccc1Br (stereo not given),?,.,?,.,.
O=C(Nc1ccc(F)c(Cl)c1)c1cc(C2CCCN(C(=O)c3cccs3)C2)on1 (stereo not given),?,.,?,.,.
Cc1ccccc1C(=O)N1N=C(c2cccc(NS(C)(=O)=O)c2)CC1c1cccs1 (stereo not given),.,.,.,.,.
SMILES,TDP1 cell CPT,IL1B secr inh,TDP1 cell noCPT,HT1080 IDH1KD tx,HT1080NT lethal
CC(=O)Nc1ccc(Nc2nc(-c3sc(NC(C)=O)nc3C)cs2)cc1,16.4µM,-95.3,13µM,.,.
NS(=O)(=O)c1ccc(CNC(=O)NC23CC4CC(CC(C4)C2)C3)cc1,.,.,.,.,.
CSc1ccc(/C=C/c2ccnc3ccccc23)cc1,.,/,.,/,/
CSCCC(NS(=O)(=O)c1ccccc1F)C(=O)Nc1ccncc1 (stereo not given),.,.,.,.,.
CC1(c2nnnn2C2CCCCC2)CCC(=O)N1Cc1ccc2c(c1)OCO2 (stereo not given),.,.,.,.,.
N#CC(=Cc1ccnc2ccccc12)c1ccccc1,?,.,21µM,.,.
CCCC(C)C(=O)Nc1nc(C)c(-c2csc(Nc3cc(OC)ccc3OC)n2)s1 (stereo not given),4.6µM,.,6.5µM,.,.
O=C(Nc1cccc(-c2nnc(-c3ccccc3)o2)c1)C1CCCCC1,?,.,18µM,.,.
Cc1cc(CNC(=O)COc2ccccc2F)c2ccccc2n1,15µM,.,?,.,.
O=[N+]([O-])c1ccc(O)c(C=NNc2ccc(S(=O)(=O)O)cc2)c1,.,.,.,.,.
Cc1nn(C)c(C)c1NC(=O)COc1ccc(Cl)cc1,6.5µM,.,2.6µM,.,.
CC(=O)[C@]1(O)CCC2C3CC(C)C4=CC(=O)C=CC4(C)[C@@]3(F)C(O)C[C@]21C (stereo not given in full),.,/,.,/,/
CCC(Sc1nc(N)c(NC(=O)c2ccc(Br)o2)c(=O)[nH]1)C(=O)O (stereo not given),.,.,.,.,.
Nc1nonc1-c1nc2ccccc2n1Cc1ccc(F)cc1Cl,21µM,?,21µM,.,.
COc1ccccc1NS(=O)(=O)c1cc(NC(=O)c2ccccc2C)ccc1N1CCOCC1,?,.,?,.,.
O=C(CSc1ccsc1[N+](=O)[O-])Nc1cc(F)ccc1F,.,.,?,.,.
CC(=O)Nc1ccc(NC(=O)c2ccc(-c3ccnn3C)c3ccoc23)cc1,?,-93,?,.,.
CCN(CC)CCN(C(=O)Cn1nnc(-c2ccc(C)o2)n1)C(C(=O)NC1CCCC1)c1ccc(F)cc1 (stereo not given),.,?,?,.,.
CNc1ccccc(C(=O)/C=C/c2ccccc2OC)c1=O,18µM,-104,15µM,.,.
CC(Sc1nc2ccccc2c(=O)n1CC1CCCO1)C(=O)N(C)Cc1ccccc1 (stereo not given),?,.,?,.,.
Cc1cc(C)c2nc(N3CCCN(C(=O)c4cnccn4)CC3)c(C#N)cc2c1,23µM,.,16µM,.,.
COc1cc(/C=C/C(=O)OCC(=O)N2CCC(Cc3ccccc3)CC2)ccc1O,?,-69.8,14.6µM,?,.
Cc1c(CC(=O)NCCC(C)C)c(=O)oc2cc3c(cc12)CCC(C)(C)O3,.,.,20.6µM,.,.
Cc1c(CNCCCc2ccccc2)c(C(=O)O)c(C)n1Cc1ccccc1,.,.,.,.,.
CN(CC(=O)Nc1ccccc1Br)C(=O)c1cc(S(=O)(=O)N(C)C)ccc1N1CCCC1,.,.,.,.,.

# Compound activity from PubChem.
